Vif-A3F inh: inhibitors of Vif-A3F interaction | HeLa A3F-eYFP + Vif (tagged APOBEC3F with the HIV-1 protein that degrades it), YFP fluorescence increase | actives 0.2% (n = 390,000) | AID 602313 | Potency, µM (highest dose often 46.1 µM), for inactives: at the top dose activity, negative = active; also: potency is read from the fitted curve at half-maximal effect; % of control where 0% means no effect; nearly all actives have a fitted effect of over 65% in size
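HeLa cells stably expressing Vif plus C-terminally eYFP-tagged A3F were seeded, incubated overnight at 37 deg C, dosed with compound, incubated overnight again at 37 deg C. Yellow fluorescence (Ex 488/Em 500-530) reported blocked Vif-mediated A3F-eYFP degradation.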
GRP78 ERSR act: ER stress response induction in glioma; AID 602332; actives 0.02% (n = 420,000); Potency, µM, inactives show at the top dose activation, usual class: activators; U87-MG GRP78 promoter luciferase reporter, 16 h; also: potency is read from the fitted curve at half-maximal effect; series mostly up to about 76 µM; % of control where 0% means no effect; nearly all actives have a fitted effect of over 35% in size
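Stably transfected U87-MG glioma cells carrying a GRP78-based luciferase sensor; 16 h compound incubation. Luminescence end-point read 10 min after Bright-Glo addition at room temperature.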
TRPML1 inh: inhibitors of human TRPML1 channel; Q9GZU1; TRPML1-inducible cells, Ca2+ dye fluorescence, FDSS; active compounds read low; inhibition of EC80 agonist-evoked calcium signal; activity change, negative = inhibition, % (concentration not given with the values); actives 0.02% (n = 390,000); in the data active = activity change below about -50%; inconclusive = between about -30% and that limit;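 also: stimulus is agonist 54-4 at its EC80 concentration; % is scaled to controls: 0 for no effect and ±100 for the full control effect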
Target sequence (Q9GZU1 whole entry, looked up): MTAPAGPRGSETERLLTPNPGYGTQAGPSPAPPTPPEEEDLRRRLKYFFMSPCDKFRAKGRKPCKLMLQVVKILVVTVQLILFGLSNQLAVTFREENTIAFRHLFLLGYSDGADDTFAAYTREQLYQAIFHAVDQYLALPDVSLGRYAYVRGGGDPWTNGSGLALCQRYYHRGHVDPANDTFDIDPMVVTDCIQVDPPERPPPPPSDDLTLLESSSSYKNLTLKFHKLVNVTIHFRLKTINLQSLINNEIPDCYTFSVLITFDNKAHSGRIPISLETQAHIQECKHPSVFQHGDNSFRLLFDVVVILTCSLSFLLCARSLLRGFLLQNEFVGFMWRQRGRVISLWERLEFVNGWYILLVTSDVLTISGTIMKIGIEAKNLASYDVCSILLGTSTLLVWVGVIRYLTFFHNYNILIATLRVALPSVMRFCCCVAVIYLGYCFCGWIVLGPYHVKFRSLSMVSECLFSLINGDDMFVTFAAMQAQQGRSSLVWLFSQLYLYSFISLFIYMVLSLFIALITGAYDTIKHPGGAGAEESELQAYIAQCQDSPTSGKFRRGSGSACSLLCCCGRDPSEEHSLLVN
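Calcium fluorescence in TRPML1-DL cells induced overnight with Tet: a 110 s read after compound pin addition, then a 110 s antagonist read after challenge with 54-4 at 4 uM final (EC80).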
Vif-A3G inh: inhibitors of Vif-APOBEC3G interaction | Q9HC16 | HeLa A3G-eYFP + Vif (tagged APOBEC3G with the HIV-1 protein that degrades it), YFP fluorescence, overnight | Potency, µM (top dose mostly 46.1 µM), without a hit: top-dose activity, negative = active, most hits filed as inhibitors | actives 0.076% (n = 410,000) | AID 602310; also: potency is read from the fitted curve at half-maximal effect; % is scaled to controls: 0 for no effect and ±100 for the full control effect; nearly all actives have a fitted effect of over 60% in size
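Read-out is eYFP fluorescence (Ex 488/Em 500-530) from Vif-expressing HeLa A3G-eYFP cells; more signal means A3G escaped Vif-mediated degradation. Cells plated overnight, compound pinned in, incubated overnight at 37 deg C.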
12-LOX inh: inhibitors of human 12S-lipoxygenase ALOX12. P18054. purified 12hLO, xylenol orange hydroperoxide absorbance. AID 1671190. Potency, µM (doses to about 108 µM), for the others: at the highest dose activity change, negative = inhibition, most hits filed as inhibitors. actives 1.1% (n = 580,000); also: potency is read from the fitted curve at half-maximal effect; % is scaled to controls: 0 for no effect and ±100 for the full control effect
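Hydroperoxide product was detected by ferrous iron/xylenol orange as the 573 to 405 nm absorbance ratio. Arachidonic acid at 40 uM (final) was turned over for 30 min at room temperature by 150 nM human 12hLO, pH 7.0 Hepes buffer, after 15 min compound preincubation.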
TRPML1 ag: human mucolipin-1 channel agonism | actives 0.12% (n = 410,000) | activation, % (no concentration beside the values) | Q9GZU1 | TRPML1-expressing cells, Ca2+ dye fluorescence, FDSS; in the data active = activation above about 50%; inconclusive = mostly about 30% to 49%; also: 0% is about no effect
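Tetracycline-induced TRPML1-DL cells are seeded and incubated overnight before loading with a no-wash Ca2+ dye and quencher. Agonist activity is taken from the 110 s fluorescence read following compound pin-transfer on an FDSS, before EC80 54-4 challenge.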
* = called active by the depositor; ? = inconclusive; nt = no result given; [ ] = dose if it differs, or a comment. Shown are actives, neighbours in structure and some others; about 1.3% of the full set was active somewhere. Unless noted, calls follow the shape of the dose curve; as a rule, active = well fitted curve in the direction sought with a large enough effect; inconclusive = small, poorly fitted or top-dose-only effect, or another doubt; inactive = no such curve, though single readings can be large; an effect the other way counts as inactive or inconclusive.

SMILES	Vif-A3F inh	GRP78 ERSR act	TRPML1 inh	Vif-A3G inh	12-LOX inh	TRPML1 ag
O=C1NN(c2cccc(Br)c2)C(=O)/C1=C\c1ccc(O)cc1	-5%	-1%	-5	4%	16µM*	-1
Cc1ccc(NC(=O)COCc2cc(-c3ccc(F)cc3)on2)cc1Cl	nt	nt	nt	nt	1%	nt
CN1CCOc2c(C(=O)NCCc3cnc[nH]3)cc(-c3cccc4[nH]ccc34)cc21	nt	nt	nt	nt	48%[176 µM]	nt
Cc1ccc(/C(=N/Nc2nc3ccccc3s2)C2=C(O)c3ccccc3C2=O)cc1	4%	0%	5	0%	3.5µM*	-1
COc1cc(NS(=O)(=O)c2ccc(NC(=S)NC(=O)/C=C/c3ccc(F)cc3)cc2)ncn1	2%	-3%	-11	-19%	-11%	0
Cc1oc(-c2ccccc2)nc1CC(=O)NC(C)c1ccco1 (stereo not drawn)	nt	nt	nt	nt	-4%	nt
O=S(=O)(Nc1nc2ccccc2nc1NC1CC1)c1ccccc1	nt	nt	nt	nt	-14%	nt
CCN(CC)S(=O)(=O)c1ccc(C(C)NC(=O)c2nn(CC)c(=O)c3ccccc23)cc1 (stereo not drawn)	nt	nt	nt	nt	4%	nt
CCOC(=O)C1CCC(CNC(=O)N2CCCC2c2ccccc2C)CC1 (stereo not drawn)	nt	nt	nt	nt	-31%	nt
CCCC(NC(=S)NCC1CCCO1)C12CC3CC(CC(C3)C1)C2 (stereo not drawn)	-9%	-1%	31	-1%	40µM*	2
O=C(c1ccc(F)cc1)N1CCC(c2nn(-c3ccc(Cl)cc3)c(=O)[nH]2)CC1	nt	nt	nt	nt	35µM*	nt
Cc1cc(=O)oc2cc(OS(=O)(=O)c3cccc(OC(F)(F)F)c3)ccc12	nt	nt	nt	nt	32%	nt
COc1ccc(C(C(=O)O)N2CCN(Cc3csc(C)n3)CC2)c(C)c1 (stereo not drawn)	nt	nt	nt	nt	22µM*	nt
O=c1cc(O)c2sc3nc(-c4cccs4)cc(-c4cccs4)c3c2[nH]1	nt	nt	nt	nt	10µM*	nt
O=C(CSc1nnc(SCc2ccccc2)s1)N/N=C/C=C\c1ccco1	-2%	-9%	-1	2%	18µM*	0
COC(=O)[C@@H]1Cc2c([nH]c3ccccc23)[C@H]2C[C@@H](NCc3cccnc3)C[C@@H](c3ccc(C(F)(F)F)cc3)N21	nt	nt	nt	nt	-3%	nt
Cc1cc(/C=C2\SC(=S)N(C)C2=O)c(C)n1-c1ccc(O)cc1	25µM*	-15%	nt	?	?	nt
Cc1ccc(-n2c(SCc3cccc(C#N)c3)nnc2N2CCCC2)cc1	nt	nt	nt	nt	-18%	nt
O=C1N/C(=N/Nc2ccccc2)S/C1=C\c1ccccc1	6%	-1%	-9	-6%	5.6µM*	2
CCOc1cc(/C=C2\C(=N)N3N=C(S(=O)(=O)CC)SC3=NC2=O)ccc1OC(=O)c1ccco1	?	-1%	14	0%	?	1
CC(C)(c1cc(Br)c(O)c(Br)c1)c1cc(Br)c(O)c(Br)c1	-23%	-2%	10	-9%	45µM*	0
Cc1ccc(N/N=C/c2ccc(C#N)cc2)cc1Cl	nt	nt	nt	nt	3.2µM*	nt
Cc1cc(N2C(=O)C(O)=C(C(=O)c3ccco3)C2c2ccc([N+](=O)[O-])cc2)no1 (stereo not drawn)	-4%	-6%	2	8%	45µM*	1
O=C1OC(c2ccc3ccccc3c2O)(c2ccc3ccccc3c2O)c2ccccc21	?	14%	13	?	6.3µM*	0
CCCCCCC(=O)N(O)C1CC(=O)N(c2ccc(C)cc2)C1=O (stereo not drawn)	-17%	3%	-4	-1%	-21%	1
O=C1/C(=C\c2cc([N+](=O)[O-])ccc2O)SC(=S)N1Cc1ccc(Cl)cc1	13µM*	-5%	-6	?	2%	?
CC(C)(C)CC(=O)N1CCCC(CN2CCN(c3ccccn3)CC2)C1 (stereo not drawn)	nt	nt	nt	nt	18%	nt
COc1ccc(S(=O)(=O)NC[C@H]2O[C@@H](CO)[C@@H](O)[C@H]2N2CCN(c3ccccn3)CC2)cc1	nt	nt	nt	nt	0%	nt
O=S(=O)(Nc1nc2ccccc2nc1OCC(F)(F)F)c1cccs1	25µM*	-5%	8	-5%	-7%	0
